Measurements taken from article PMC8384837, “Expanding the binding specificity for RNA recognition by a PUF domain”.
Changes are numbered by the printed parent chain.

Legend:
Assay in all cases: yeast three-hybrid, YBZ-1, SC-Leu-His + 0.5 mM 3-AT, 4 days
Conditions in all cases: tags: N-Gal4 AD-HA kept; label: inside an RPR1-promoter hybrid RNA with tandem MS2 sites; ssRNA
[1] = molecular target: PUM1 PUF domain R5-AGD (Homo sapiens, UniProt Q14671 828-1176, C1007A;R1008G;Q1011D)
Method in brief: (§1)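 The interaction score is the log change in how often each variant appears, from input to selection. Frequencies came from PCR-amplified, Illumina-sequenced repeat regions of Pumilio-1 PUF domain libraries grown in strain YBZ-1 (LexA–MS2 coat fusion, HIS3 reporter) alongside matching RNA elements. Input plates were SC-Leu and selection plates were SC-Leu-His + 0.5 mM 3-AT, each for four days, and the log2 calculation used a pseudocount of 1 where a variant was absent.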

[2] = molecular target: PUM1 PUF domain R5-SMG (Homo sapiens, UniProt Q14671 828-1176, C1007S;R1008M;Q1011G)
Method in brief: as §1

[3] = molecular target: PUM1 PUF domain R4-WSY (Homo sapiens, UniProt Q14671 828-1176, N971W;H972S;Q975Y)
Method in brief: as §1

[4] = molecular target: T1, PUM1 PUF domain R6-CWS (Homo sapiens, UniProt Q14671 828-1176, N1043C;Y1044W;Q1047S)
T1 sequence: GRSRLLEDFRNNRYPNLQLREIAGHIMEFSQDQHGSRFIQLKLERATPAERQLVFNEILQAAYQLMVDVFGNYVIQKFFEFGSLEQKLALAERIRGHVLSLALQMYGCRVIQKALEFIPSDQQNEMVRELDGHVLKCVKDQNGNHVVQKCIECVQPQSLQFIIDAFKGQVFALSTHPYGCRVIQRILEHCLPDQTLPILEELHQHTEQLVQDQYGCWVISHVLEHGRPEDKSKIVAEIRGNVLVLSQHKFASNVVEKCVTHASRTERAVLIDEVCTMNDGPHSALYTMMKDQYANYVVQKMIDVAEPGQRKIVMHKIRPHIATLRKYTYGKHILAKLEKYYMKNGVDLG
Method in brief: as §1

[5] = molecular target: T2, PUM1 PUF domain R6-RFS (Homo sapiens, UniProt Q14671 828-1176, N1043R;Y1044F;Q1047S)
T2 sequence: T1 sequence with C216R, W217F
Method in brief: as §1

[6] = molecular target: PUM1 PUF domain R8-VRR (Homo sapiens, UniProt Q14671 828-1176, N1122V;Y1123R;Q1126R)
Method in brief: as §1

[7] = molecular target: PUM1 PUF domain R7-KPI (Homo sapiens, UniProt Q14671 828-1176, S1079K;N1080P;E1083I)
Method in brief: as §1

[8] = molecular target: PUM1 PUF domain R7-LFG (Homo sapiens, UniProt Q14671 828-1176, S1079L;N1080F;E1083G)
Method in brief: as §1

[9] = molecular target: PUM1 PUF domain R7-EPA (Homo sapiens, UniProt Q14671 828-1176, S1079E;N1080P;E1083A)
Method in brief: as §1

[10] = molecular target: PUM1 PUF domain R5-DYF (Homo sapiens, UniProt Q14671 828-1176, C1007D;R1008Y;Q1011F)
Method in brief: as §1

[11] = molecular target: T3, PUM1 PUF domain R6-VFY (Homo sapiens, UniProt Q14671 828-1176, N1043V;Y1044F;Q1047Y)
T3 sequence: T1 sequence with C216V, W217F, S220Y
Method in brief: as §1

[12] = molecular target: T4, PUM1 PUF domain R6-TFE (Homo sapiens, UniProt Q14671 828-1176, N1043T;Y1044F;Q1047E)
T4 sequence: T1 sequence with C216T, W217F, S220E
Method in brief: as §1

[13] = molecular target: PUM1 PUF domain R3-RGG (Homo sapiens, UniProt Q14671 828-1176, C935R;R936G;Q939G)
Method in brief: as §1

[14] = molecular target: T5, PUM1 PUF domain R6-GLR (Homo sapiens, UniProt Q14671 828-1176, N1043G;Y1044L;Q1047R)
T5 sequence: T1 sequence with C216G, W217L, S220R
Method in brief: as §1

[15] = molecular target: PUM1 PUF domain R1-KRR (Homo sapiens, UniProt Q14671 828-1176, S863K;Q867R)
Method in brief: as §1

[16] = molecular target: PUM1 PUF domain R5-SRR (Homo sapiens, UniProt Q14671 828-1176, C1007S;Q1011R)
Method in brief: as §1

**Q.** Which binding signal [1] does the source give for “GGCUAGAACUAGUGGAUCCCCCGGCGCCCGGCGGCUCGAGCCCGGGUAAGUGUGAAUAGUCUGCAUGCCGCCGGGCGCCAUGCCUGCAGGUCGACUCUAGAAAACAUG” here?
**A.** Its binding signal is 3.87 log2 enrichment (interaction score).

**Q.** What about the binding signal [2] of the same sequence?
**A.** Its binding signal is 2.11 log2 enrichment (interaction score).

**Q.** What does the source list for “GGCUAGAACUAGUGGAUCCCCCGGCGCCCGGCGGCUCGAGCCCGGGUAAGUGUAAAUAGUCUGCAUGCCGCCGGGCGCCAUGCCUGCAGGUCGACUCUAGAAAACAUG”?
**A.** binding signal [1]: 1.82 log2 enrichment (interaction score); binding signal [3]: 2.29 log2 enrichment (interaction score); binding signal [4]: 3.77 log2 enrichment (interaction score); binding signal [5]: 4.37 log2 enrichment (interaction score); binding signal [6]: 1.71 log2 enrichment (interaction score)

**Q.** “GGCUAGAACUAGUGGAUCCCCCGGCGCCCGGCGGCUCGAGCCCGGGUAAGUGUAUAUAGUCUGCAUGCCGCCGGGCGCCAUGCCUGCAGGUCGACUCUAGAAAACAUG” was tested. Which binding signal [3] did it give?
**A.** Its binding signal is 3.41 log2 enrichment (interaction score).

**Q.** Which binding signal [7] does the source give for “GGCUAGAACUAGUGGAUCCCCCGGCGCCCGGCGGCUCGAGCCCGGGUAAGUCUAAAUAGUCUGCAUGCCGCCGGGCGCCAUGCCUGCAGGUCGACUCUAGAAAACAUG” here?
**A.** The binding signal was 3.61 log2 enrichment (interaction score).

**Q.** And the binding signal [8]?
**A.** Its binding signal is 3.01 log2 enrichment (interaction score).

**Q.** What about the binding signal [9] of the same sequence?
**A.** Its binding signal is 4.81 log2 enrichment (interaction score).

**Q.** For “GGCUAGAACUAGUGGAUCCCCCGGCGCCCGGCGGCUCGAGCCCGGGUAAGUUUAAAUAGUCUGCAUGCCGCCGGGCGCCAUGCCUGCAGGUCGACUCUAGAAAACAUG”, which binding signal [8] is on record?
**A.** Its binding signal is 4.82 log2 enrichment (interaction score).

**Q.** For “GGCUAGAACUAGUGGAUCCCCCGGCGCCCGGCGGCUCGAGCCCGGGUAAGUGUUAAUAGUCUGCAUGCCGCCGGGCGCCAUGCCUGCAGGUCGACUCUAGAAAACAUG”, which binding signal [2] is on record?
**A.** The binding signal was 0.67 log2 enrichment (interaction score).

**Q.** What about the binding signal [10] of the same sequence?
**A.** The binding signal was 4.44 log2 enrichment (interaction score).

**Q.** What does the source list for “GGCUAGAACUAGUGGAUCCCCCGGCGCCCGGCGGCUCGAGCCCGGGUAAGUGAAAAUAGUCUGCAUGCCGCCGGGCGCCAUGCCUGCAGGUCGACUCUAGAAAACAUG”?
**A.** binding signal [4]: 5.26 log2 enrichment (interaction score); binding signal [11]: 6.28 log2 enrichment (interaction score)

**Q.** With “GGCUAGAACUAGUGGAUCCCCCGGCGCCCGGCGGCUCGAGCCCGGGUAAGUGGAAAUAGUCUGCAUGCCGCCGGGCGCCAUGCCUGCAGGUCGACUCUAGAAAACAUG” as the sequence, how does the binding signal [12] read?
**A.** Its binding signal is 3.07 log2 enrichment (interaction score).

**Q.** With “GGCUAGAACUAGUGGAUCCCCCGGCGCCCGGCGGCUCGAGCCCGGGUAAGUGUAAUUAGUCUGCAUGCCGCCGGGCGCCAUGCCUGCAGGUCGACUCUAGAAAACAUG” as the sequence, how does the binding signal [13] read?
**A.** The binding signal was 2.13 log2 enrichment (interaction score).

**Q.** For “GGCUAGAACUAGUGGAUCCCCCGGCGCCCGGCGGCUCGAGCCCGGGUAAGUGCAAAUAGUCUGCAUGCCGCCGGGCGCCAUGCCUGCAGGUCGACUCUAGAAAACAUG”, which binding signal [14] is on record?
**A.** The binding signal was 3.46 log2 enrichment (interaction score).

**Q.** How did the binding signal [15] turn out when “GGCUAGAACUAGUGGAUCCCCCGGCGCCCGGCGGCUCGAGCCCGGGUAAGUGUAAAUCGUCUGCAUGCCGCCGGGCGCCAUGCCUGCAGGUCGACUCUAGAAAACAUG” was run?
**A.** Its binding signal is 5.65 log2 enrichment (interaction score).

**Q.** How did the binding signal [15] turn out when “GGCUAGAACUAGUGGAUCCCCCGGCGCCCGGCGGCUCGAGCCCGGGUAAGUGUAAAUUGUCUGCAUGCCGCCGGGCGCCAUGCCUGCAGGUCGACUCUAGAAAACAUG” was run?
**A.** Its binding signal is 5.9 log2 enrichment (interaction score).

**Q.** For “GGCUAGAACUAGUGGAUCCCCCGGCGCCCGGCGGCUCGAGCCCGGGUAAGCGUAAAUAGUCUGCAUGCCGCCGGGCGCCAUGCCUGCAGGUCGACUCUAGAAAACAUG”, which binding signal [6] is on record?
**A.** The binding signal was 2.81 log2 enrichment (interaction score).

**Q.** “GGCUAGAACUAGUGGAUCCCCCGGCGCCCGGCGGCUCGAGCCCGGGUAAGUGUCAAUAGUCUGCAUGCCGCCGGGCGCCAUGCCUGCAGGUCGACUCUAGAAAACAUG” was tested. Which binding signal [16] did it give?
**A.** The binding signal was 4.23 log2 enrichment (interaction score).
